The whole screen tested about 110,000 compounds, of which about 1,400 (1.3%) were called active.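 Rule for the calls: active = Z score or B-score, a plate-position-corrected score, falls beyond the plate's 99.7% confidence bounds, in either direction; inactive = both scores lie inside the 99.7% bounds.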 For the sample, actives were picked, then their nearest neighbours and some compounds at random.

Sodium-dependent dopamine transporter (Homo sapiens), sequence (Q01959 whole entry, looked up): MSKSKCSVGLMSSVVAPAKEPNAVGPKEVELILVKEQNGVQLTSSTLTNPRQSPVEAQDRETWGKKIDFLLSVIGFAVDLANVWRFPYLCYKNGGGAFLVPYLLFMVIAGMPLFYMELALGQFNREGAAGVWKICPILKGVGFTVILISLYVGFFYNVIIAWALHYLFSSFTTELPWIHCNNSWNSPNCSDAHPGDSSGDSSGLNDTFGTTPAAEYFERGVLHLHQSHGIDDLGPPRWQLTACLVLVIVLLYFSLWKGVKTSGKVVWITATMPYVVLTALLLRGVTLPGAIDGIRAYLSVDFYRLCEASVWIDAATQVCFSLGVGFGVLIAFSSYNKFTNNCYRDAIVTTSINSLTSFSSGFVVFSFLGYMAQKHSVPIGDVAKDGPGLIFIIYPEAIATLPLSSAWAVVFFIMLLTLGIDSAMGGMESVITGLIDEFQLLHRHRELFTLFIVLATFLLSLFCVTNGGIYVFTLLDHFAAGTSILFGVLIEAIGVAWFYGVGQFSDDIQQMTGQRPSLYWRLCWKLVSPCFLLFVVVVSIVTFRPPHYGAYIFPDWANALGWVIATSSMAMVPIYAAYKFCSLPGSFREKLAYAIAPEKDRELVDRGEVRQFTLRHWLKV

This assay concerns the target Sodium-dependent dopamine transporter (Homo sapiens) (UniProt Q01959). The experiment in a line: modulators of human DAT uptake with cocaine – cell-based, LLC-PK1 hDAT, [14C]-dopamine uptake, MLSMR, cocaine antagonist project, primary screen (AID 449768).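 Note: scored against the spread of the other compound wells on the same plate.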 The note with it: LLC-PK1 hDAT cells, [14C]-dopamine uptake with cocaine IC80; at 10 µM; actives deviate in either direction.
As for `COc1ccccc1CN1CCN(C(=O)Cc2ccccc2)CC1`, the B-score is 0.503 (inactive). As to `COC(=O)C1=C(c2cc3ccccc3o2)C[C@@H]2CC[C@H]1N2C(=O)NC1CCCCC1`, the B-score is -0.718 (inactive). In the case of `O=C(COc1ccc2ccccc2c1)N1CCN(Cc2ccncc2)CC1` it was -1.8 (active). In the case of `COC(=O)C1=C(c2ccccc2)C[C@@H]2CC[C@H]1N2C(=O)N1CCCCC1`, the B-score is -0.0906 (inactive). Regarding `CC(C)c1ccc(OCC(=O)N2CCN(C)CC2)c(Br)c1`, the B-score was -0.237 (inactive).

For the origin of these results see PubChem BioAssay AID449768 (Vanderbilt High Throughput Screening Facility, 2010).
